Several values for one entry are separate records, joined by “and”; a condition that tells them apart may be missing. Equal values may be shown once. Results filed as inconclusive are left out. Entries that show only a call come without a potency. Some structures have more than one record in an assay (separate samples or runs), and their calls can disagree. Activity calls are given as the source filed them. Calls follow the shape of the dose curve; as a rule, active = well fitted inhibition curve with a large enough effect; inconclusive = small, poorly fitted or top-dose-only effect; inactive = no such curve, though single readings can be large or run the other way.
Target: M-phase phosphoprotein 8 (Homo sapiens) (UniProt Q99549)
Assay: qHTS Validation Assay for Inhibitors for MPP8 Chromodomain Interactions with Methylated Histone Tails (AID 488949); also: nearly all actives have a fitted effect of over 55% in size
Conditions: AlphaScreen MPP8 binding to H3K9me3 peptide; series mostly up to 57.1 µM
From the text: As our understanding of epigenetics expands, it is becoming clear that players in this field are potential targets for drug development. This area of epigenetic therapy has established applications for the treatment of cancer and neurological diseases. We have been involved in this field for a number of years and have performed high-throughput screens to identify the first small molecule inhibitors of protein methyltransferases. These methyltransferases target multiple substrates, and thus regulate many arms of an epigenetic pathway. The methylation of different substrates often generates docking sites for effector proteins that harbor binding domains (chromo, tudor, PHD, MBT and ANK repeats). It has been proposed that the binding sites generated for different proteins by these post-translational modifcations mediate downstream effects on chromatin. Consistent with this theory, di- and tri-methylation of histone H3K9 facilitates the binding of heterochromatin protein HP1. The HP1 protein harbors a chromodomain that is responsible for the methyl-dependent interaction between HP1 and lysine 9 of histone H3. HP1 was first described in flies as a heterochromatin associated protein that can regulate gene silencing. It harbors a chromodomain that binds H3K9me3. In addition, it harbors a chromoshadow domain that interacts with a large number of proteins that are involved in heterochromatin formation and gene repression. There are three highly related HP1 isoforms. All three variants are associated with pericentric heterochromatin and it is not clear whether they have specific or redundant functions. MPP8 is also involved in the repression of gene in euchromatic regions (unpublished data) and like HP1 its chromodomain binds H3K9me3. MPP8 harbors an ankyrin repeat region that is likely involved in binding and recruiting interacting proteins with transcriptional repressive function, much like the chromoshadow domain of HP1 does. We hypothesize that by inhibiting specific protein-protein interactions we will be able to develop compounds that block a single arm of an epigenetic pathway. The specificity attained by blocking a single protein-protein interaction will be far greater than that attained by blocking the enzyme that regulates one of many interactions. Low-affinity protein-protein interactions (Kd in the single- to double-digit micromolar range) such as those discussed here have been very difficult to assay by traditional techniques such as fluorescence polarization or fluorescence resonance energy transfer. We have developed a sensitive chemiluminescence-based assay (Quinn, et al. 2009), which serves as the starting point for this project. The following is a validation assay to identify lead compounds that can block methyl-dependent protein-protein interactions (specifically MPP8), which can be used as probes to analyze these methyl-driven interactions and perhaps even developed into targeted epigenetic therapies. Assay Provider: Mark T. Bedford, MD Anderson Screening Center PI: Austin, C.P. Screening Center: NIH Chemical Genomics Center [NCGC]
To each well, 2 uL of MPP8 protein (final 50 nM) and 1 uL biotinylated histone peptide trimethylated at Lys9 [b-H3(1-18)K9me3] (final 50 nM) was added in 1x PBS buffer, pH 7.4, containing 0.01% Tween-20 using a nanoliter dispenser. Formation of a protein-peptide complex proceeded at room temperature for 30 min. A Kalypsys pin-tool was employed to transfer 23 nL of library compound solution in DMSO to each well. Aurintricarboxylic acid (ATA) was used as an intraplate control with a 12-point titration in duplicate. Following a 30 min incubation of the protein-peptide complex with compounds at room temperature, a mixture of 40 ug/mL each streptavidin-coated donor and nickel chelate acceptor AlphaScreen beads (final 10 ug/mL) was added in a 1 uL dispense for a final volume of 4 uL. Plates were incubated protected from the light for 30 min at room temperature. […]
Potency is read from the fitted curve at half-maximal effect.

Sequence of M-phase phosphoprotein 8 (Homo sapiens) (Q99549 whole entry, looked up): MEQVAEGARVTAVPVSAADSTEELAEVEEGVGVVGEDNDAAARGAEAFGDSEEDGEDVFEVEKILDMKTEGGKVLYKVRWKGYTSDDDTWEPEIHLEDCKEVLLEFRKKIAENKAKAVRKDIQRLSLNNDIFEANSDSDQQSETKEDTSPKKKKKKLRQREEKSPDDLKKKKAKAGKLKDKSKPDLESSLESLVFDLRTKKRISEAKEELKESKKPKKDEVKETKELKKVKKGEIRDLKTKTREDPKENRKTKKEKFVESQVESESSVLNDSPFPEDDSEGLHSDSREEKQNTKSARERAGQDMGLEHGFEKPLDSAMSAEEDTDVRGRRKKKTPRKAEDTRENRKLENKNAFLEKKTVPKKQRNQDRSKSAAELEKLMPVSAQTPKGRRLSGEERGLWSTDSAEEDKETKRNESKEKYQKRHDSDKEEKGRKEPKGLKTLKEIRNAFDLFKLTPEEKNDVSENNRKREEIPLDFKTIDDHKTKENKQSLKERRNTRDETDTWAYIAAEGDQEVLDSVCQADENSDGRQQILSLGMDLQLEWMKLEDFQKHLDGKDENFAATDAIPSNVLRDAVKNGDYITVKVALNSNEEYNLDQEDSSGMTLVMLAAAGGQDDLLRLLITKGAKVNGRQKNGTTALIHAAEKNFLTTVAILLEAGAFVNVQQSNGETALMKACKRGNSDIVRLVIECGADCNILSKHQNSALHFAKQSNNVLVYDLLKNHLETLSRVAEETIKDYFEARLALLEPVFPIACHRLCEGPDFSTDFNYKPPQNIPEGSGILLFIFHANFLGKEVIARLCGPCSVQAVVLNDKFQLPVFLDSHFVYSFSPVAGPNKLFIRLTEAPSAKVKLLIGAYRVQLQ

| SMILES | Potency |
| --- | --- |
| OCc1cnc[nH]1 | inactive |
| COc1ccc(CNC(=O)/C=C/c2ccc3[nH]cc(CCN(C)C)c3c2)cc1 | inactive |
| NC(=O)CI | 8.91 µM (active) |
| C=CCN1CCC23c4c5ccc(O)c4O[C@H]2C(=O)CC[C@@]3(O)C1C5 (stereo not given in full) | inactive |
| C[C@]12Cc3cn4c(nc3C=C1CCC1C2CC[C@@]2(C)[C@H]1CC[C@@]2(O)C#N)nc1ccccc14 (stereo not given in full) | inactive |
| CCN(CCCl)Cc1ccccc1Br | inactive |
| c1ccc2c(c1)[I+]c1ccccc1-2 | inactive |
| COc1ccc2[nH]c3c(c2c1)CCNC3 | inactive |
| CC(Cc1ccc(OCC(=O)O)cc1)NCC(O)c1cccc(Cl)c1 (stereo not given) | inactive |
| CC(C)[C@@]1(NC(=O)[C@@H]2C[C@@H]3c4cccc5[nH]cc(c45)C[C@H]3N(C)C2)O[C@@]2(O)[C@@H]3CCCN3C(=O)[C@H](Cc3ccccc3)N2C1=O | inactive |
| N[C@@]1(C(=O)O)CC[C@@H](C(=O)O)C1 | inactive |
| COc1ccc2c(c1)C13CCCCC1C(C2)N(C)CC3 (stereo not given) | inactive |
| Nc1ccc(CCN2CCN(c3cccc(C(F)(F)F)c3)CC2)cc1 | inactive |
| CCn1cnc2c(Nc3cccc(Cl)c3)nc(N[C@@H]3CCCC[C@@H]3N)nc21 | 39.8 µM (active) and inactive |
| Ic1ccccc1CNC1C2CCN(CC2)C1C(c1ccccc1)c1ccccc1 (stereo not given) | inactive |
| CP(=O)(O)C1=CCNCC1 | inactive |
| CCCCCCC(C)(C)c1ccc([C@@H]2C[C@H](O)CC[C@H]2CCCO)c(O)c1 | inactive |
| C[C@@H]1O[C@@H](O[C@H]2C[C@@H](O)[C@]3(CO)[C@@H]4C(CC[C@]3(O)C2)[C@@]2(O)CC[C@H]([C@@H]3COC(=O)C3)[C@@]2(C)C[C@H]4O)[C@H](O)[C@H](O)[C@H]1O (stereo not given in full) | inactive |
| CCS(=O)(=O)Nc1cccc(C(=C2CCCCC2)c2cnc[nH]2)c1 | inactive |
| CN1CC[C@@]2(C)c3cc(O)ccc3N(C)C12 (stereo not given in full) | inactive |

| SMILES | Potency |
| --- | --- |
| CCCN(CCC)CCc1ccc(O)c(O)c1 | inactive |
| CN(N=O)c1ccc(O)c(O)c1 | 2.51 µM (active) and 2.38 µM (active) |
| NC(C(=O)O)c1cc(=O)[nH]o1 (stereo not given) | inactive |
| NC(Cc1cc(O)c(O)cc1O)C(=O)O (stereo not given) | 501 nM (active) and 474 nM (active) |
| CCCN1CCC[C@@H](c2cccc(O)c2)C1 | inactive |
| CN1C2CCC1CC(OC(c1ccccc1)c1ccccc1N)C2 (stereo not given) | inactive |
| COc1ccc2c(c1)/C(=C/c1cnc[nH]1)C(=O)N2 | 44.7 µM (active) and inactive |
| CC(N)c1cccc(Cl)c1Cl (stereo not given) | inactive |
| CCCn1c(C)c(C(=O)c2ccc3ccccc3c2)c2ccccc21 | inactive |
| Cc1o[nH]c(=O)c1CC(N)C(=O)O (stereo not given) | inactive |
| CCCN(CCC)C1CCc2cccc(O)c2C1 (stereo not given) | inactive |
| N=C(N)c1ccc(CS(=O)(=O)F)cc1 | inactive |
| Cc1c2ccncc2c(C)c2c1[nH]c1ccccc12 | inactive |
| C[N+]1(C)CCN(c2ccccc2)CC1 | inactive |
| NC(N)=NOCC[C@H](N)C(=O)O | inactive |
| C=CCN(C1=NCCN1)c1c(Cl)cccc1Cl | inactive |
| N#CCCN | inactive |
| CN(C(=O)Cc1ccc(Cl)c(Cl)c1)C(CN1CCCC1)c1cccc(OCC(=O)O)c1 (stereo not given) | inactive |
| Oc1ccc2c3c1O[C@H]1c4oc5ccccc5c4C[C@@]4(O)C(C2)N(CC2CC2)CCC314 (stereo not given in full) | inactive |
| CC(C)(C)c1cc(C=C(C#N)C#N)cc(C(C)(C)C)c1O | 10 µM (active) |
